Tb PFK inh: blocks T. brucei phosphofructokinase; O15648; T. brucei PFK, ADP-Glo luminescence; Potency, µM (series often up to 57.5 µM), for the others: at the highest dose activity, negative = inhibition, actives largely listed as inhibitors; 0.17% of 330,000 active; AID 485367;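 further: 0% = uninhibited 1x PFK enzyme wells and -100% = no-enzyme wells; nearly all actives have a fitted effect of over 60% in size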
Target sequence (O15648 whole entry, looked up): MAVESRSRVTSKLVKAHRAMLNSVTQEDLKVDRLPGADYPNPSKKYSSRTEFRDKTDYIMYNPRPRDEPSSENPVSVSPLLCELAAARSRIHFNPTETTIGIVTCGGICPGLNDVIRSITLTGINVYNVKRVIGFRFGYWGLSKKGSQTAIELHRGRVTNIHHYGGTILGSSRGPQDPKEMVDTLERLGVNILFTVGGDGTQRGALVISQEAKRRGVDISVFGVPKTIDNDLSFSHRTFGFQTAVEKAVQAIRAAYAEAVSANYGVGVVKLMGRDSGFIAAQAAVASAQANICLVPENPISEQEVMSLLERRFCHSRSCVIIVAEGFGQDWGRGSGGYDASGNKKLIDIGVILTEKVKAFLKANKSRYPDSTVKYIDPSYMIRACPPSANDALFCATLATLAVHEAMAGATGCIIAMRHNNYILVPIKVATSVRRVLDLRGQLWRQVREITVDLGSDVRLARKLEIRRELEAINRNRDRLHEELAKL
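ADP-Glo luminescence quantified ADP after 45 min at room temperature, with 1.25 nM T. brucei PFK, 0.1 mM ATP and 0.5 mM fructose-6-phosphate in pH 8.0 TEA buffer. qHTS titrations up to 57 µM; curves classified by quality.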
BRCA1 expr up: BRCA1 expression activation | MCF7-BRCA1-FFLuc reporter, luminescence, 48 h; response scale: scaled: vehicle 0%, 10 µM genistein 100% | Potency, µM (top dose mostly 46.1 µM), for the others: at the highest dose activation, most hits filed as activators | 1.1% of 380,000 active | AID 624202; further: nearly all actives have a fitted effect of over 80% in size
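MCF7-BRCA1-FFLuc, 2000 cells/well; 2 h attach, 37 °C/5% CO2; compound 48 h; luciferase substrate 15 min; luminescence end-point. Norm. to genistein 10 microM max activation and DMSO; concentration-response curves fitted.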
VDR inhibitor: inhibitors of human vitamin D receptor; P11473; VDR-SRC2-3 peptide fluorescence polarization, 2 h; Potency, µM, for inactives: max response, negative = inhibition, hits mostly inhibitors; 0.93% of 400,000 active; further: on the % scale 0 is the no-effect control and ±100 the full control effect
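Inhibition of the VDR/SRC2-3 peptide interaction is quantified by fluorescence polarization. Compounds (23 nl, pintool) incubate with the reagents for 2 hours at ambient room temperature.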
PLK1 PBD inh: blocks phosphopeptide binding to human PLK1 polo-box domain; 2.8% of 360,000 active; AID 720504; Potency, µM, for inactives: max response, negative = inhibition, actives largely listed as inhibitors; Plk1 PBD binding of FITC phosphopeptide, fluorescence polarization; further: series mostly up to about 57 µM; on the % scale 0 is the no-effect control and ±100 the full control effect; nearly all actives have a fitted effect of over 65% in size
Starred values were filed as active, the others as inactive. A selection: hits, their analogues and other compounds. The true share with any hit is near 3.9%. The call rests on the fitted dose curve; in most records, active means well fitted curve in the direction sought with a large enough effect; inconclusive means small, poorly fitted or top-dose-only effect, or another doubt; inactive means no such curve, though single readings can be large; an effect the other way counts as inactive or inconclusive. Potency means the concentration at half of the fitted maximal effect.

How did CCOc1ccc(CN2C(=O)c3ccccc3Sc3ccc(C(=O)NCc4ccc5c(c4)OCO5)cc32)cc1 do in these assays?
BRCA1 expr up: 0%; VDR inhibitor: -9%

What do the screens show for `COc1ccc(NC(=O)COc2ccc(-c3nn(C)c(=O)c4ccccc34)cc2)cc1`?
Tb PFK inh: 0%; BRCA1 expr up: -11%; VDR inhibitor: inconclusive; PLK1 PBD inh: 24µM*

How did O=S(=O)(c1ccccc1)N1CCC[C@@]2(CCN(c3ccccc3)C2)C1 do in these assays?
VDR inhibitor: 32µM*

Results for CC1C(C#N)=C(SCC(N)=O)NC2=C1C(=O)CC(C)(C)C2 (stereo not given) ?
Tb PFK inh: 0%; BRCA1 expr up: 20%; VDR inhibitor: inconclusive; PLK1 PBD inh: 27µM*

How did Cc1n[nH]c(=S)n1/N=C/c1ccc(OCc2ccc(Cl)cc2)cc1 do in these assays?
Tb PFK inh: -1%; BRCA1 expr up: 5µM*; VDR inhibitor: -3%; PLK1 PBD inh: -11%

What do the screens show for `COc1ccccc1C(=O)Oc1ccc2c(c1)O/C(=C\c1ccncc1)C2=O`?
Tb PFK inh: 0%; BRCA1 expr up: 31%; VDR inhibitor: 35µM*; PLK1 PBD inh: 0%

What do the screens show for `COc1ccc(-c2cnc(C(O)c3ccc(-c4ccccc4)cc3)[nH]2)cc1` (stereo not given)?
BRCA1 expr up: -6%; PLK1 PBD inh: -4%

Results for O=c1[nH]c(C2CCN(S(=O)(=O)c3ccccc3)CC2)nc2c1nnn2Cc1ccccc1 ?
Tb PFK inh: 5%; BRCA1 expr up: -29%; VDR inhibitor: -30%; PLK1 PBD inh: 24µM*

What do the screens show for `Cc1ccc(S(=O)(=O)C[C@@H]2OC[C@H](Cc3ccccc3)N2S(=O)(=O)c2ccc(C)cc2)cc1`?
PLK1 PBD inh: 0%

How did CCCN(C(=O)CCc1nc(-c2ccc(C)cc2)no1)c1ccc(OCC)cc1 do in these assays?
VDR inhibitor: -13%

What do the screens show for `COc1ccc(C(=O)OCc2cc(=O)n3nc(-c4cccs4)sc3n2)cc1`?
BRCA1 expr up: 0%; VDR inhibitor: 22%

What do the screens show for `O=C(N/N=C/c1ccc2c(c1)OCO2)C1CC1`?
Tb PFK inh: 1%; BRCA1 expr up: 7.9µM*; VDR inhibitor: 10%; PLK1 PBD inh: -4%

What do the screens show for `Cc1cccc(C=NOCCc2ccccc2)n1`?
BRCA1 expr up: 10µM*; VDR inhibitor: 10%; PLK1 PBD inh: 3%

What do the screens show for `CC(C)NC(=O)CN1C(=O)CSc2ccc(S(=O)(=O)N3CCCC3)cc21`?
Tb PFK inh: 1%; BRCA1 expr up: -3%; VDR inhibitor: -15%; PLK1 PBD inh: 24µM*

What do the screens show for `O=C(/C=C/c1ccc(Cl)cc1)N1CCN(Cc2ccccc2)CC1`?
Tb PFK inh: 0%; BRCA1 expr up: 21%; VDR inhibitor: inconclusive; PLK1 PBD inh: 0%

How did COc1ccc(C(=O)/C=C2\C(=O)Nc3ccc(Br)cc32)cc1 do in these assays?
BRCA1 expr up: -35%; VDR inhibitor: inconclusive; PLK1 PBD inh: inconclusive

What do the screens show for `COc1cccc(/C=N/NC(=O)CC(=O)NCCc2ccc(OC)c(OC)c2)c1`?
Tb PFK inh: -3%; BRCA1 expr up: -1%; VDR inhibitor: -14%; PLK1 PBD inh: 27µM*

What do the screens show for `CCc1ccc2nc(N3CCN(C(=O)C(C)(C)C)CC3)sc2c1`?
Tb PFK inh: 1%; BRCA1 expr up: 13µM*; VDR inhibitor: 10%; PLK1 PBD inh: -4%

What do the screens show for `COc1ccc(S(=O)(=O)N2CCC(N3CCN(Cc4ccc(F)cc4)C(=O)C3=O)CC2)cc1`?
VDR inhibitor: 14%

What do the screens show for `Cc1ccc(CONC(=O)c2ccc(Cl)cc2)cc1`?
Tb PFK inh: -10%; BRCA1 expr up: 8.9µM*; VDR inhibitor: 8%; PLK1 PBD inh: -7%

Results for CCN(CC)c1ccc(NC(=O)c2ccccn2)cc1S(=O)(=O)Nc1ccccc1OC ?
Tb PFK inh: -11%; BRCA1 expr up: -38%; VDR inhibitor: 79µM*; PLK1 PBD inh: 6.7µM*

Results for COc1ccc(NC(=O)C2CCN(C(=O)c3sc4nc[nH]c(=O)c4c3C)CC2)cc1Cl ?
VDR inhibitor: 14%

Results for Cc1ccccc1N1CCN(S(=O)(=O)c2nnc(NC(=O)c3ccc(C(C)C)cc3)s2)CC1 ?
VDR inhibitor: 10%

Results for COC(=O)[C@@H](Cc1ccccc1)NC(=O)/C=C/[C@H]1O[C@@H](n2cnc3c(NC(=O)c4ccccc4)ncnc32)[C@H](O)[C@@H]1O ?
BRCA1 expr up: 11%; PLK1 PBD inh: -13%

Results for Nc1cc(=O)nc(SCC(=O)Nc2ccc(F)cc2)n1-c1ccccc1Cl ?
VDR inhibitor: 8%

What do the screens show for `Cc1ccccc1Nc1nc(N)nc(COC(=O)c2ccccc2)n1`?
Tb PFK inh: -5%; BRCA1 expr up: 14µM*; VDR inhibitor: 5%; PLK1 PBD inh: -6%

How did CC1(C)OB(c2cnc(C#N)nc2)OC1(C)C do in these assays?
BRCA1 expr up: -9%

What do the screens show for `O=C(CN1C(=O)NC2(CCCCCC2)C1=O)Nc1cccc(F)c1`?
Tb PFK inh: 0%; BRCA1 expr up: -12%; VDR inhibitor: 3%; PLK1 PBD inh: 3%

Results for O=C(O)C1=CC[C@@H](c2ccc(Cl)cc2)N(S(=O)(=O)c2ccc(Cl)cc2)[C@H]1c1ccc(Br)cc1 ?
Tb PFK inh: 1%; BRCA1 expr up: 2%; VDR inhibitor: -28%; PLK1 PBD inh: 27µM*

What do the screens show for `Fc1ccccc1Nc1nc(N2CCOCC2)nc(N2CCOCC2)n1`?
Tb PFK inh: 0%; BRCA1 expr up: -26%; VDR inhibitor: 12%; PLK1 PBD inh: 0%

What do the screens show for `CC(=O)c1ccc(NC(=O)c2c(C)nn(-c3ccccc3)c2Cl)cc1`?
Tb PFK inh: 0%; BRCA1 expr up: 68%; VDR inhibitor: -28%; PLK1 PBD inh: -2%

Results for COc1ccccc1C(=O)Nc1ccc2c(c1)nc(CCNC(C)=O)n2C ?
Tb PFK inh: -9%; BRCA1 expr up: 10µM*; VDR inhibitor: -5%; PLK1 PBD inh: 0%

What do the screens show for `O=C(COc1ccccc1Br)NCc1ccccn1`?
Tb PFK inh: 1%; BRCA1 expr up: 11µM*; VDR inhibitor: 8%; PLK1 PBD inh: -3%

How did COc1ccc2c(c1)CC/C(=C/c1ccco1)C2=O do in these assays?
Tb PFK inh: -5%; BRCA1 expr up: 3.5µM*; VDR inhibitor: -2%; PLK1 PBD inh: -5%

What do the screens show for `O=C(CSC(=S)N1CCCC1)NCC(=O)Nc1ccccc1Br`?
Tb PFK inh: -2%; BRCA1 expr up: -14%; VDR inhibitor: -12%; PLK1 PBD inh: 1%

How did CC1(C)CC(=O)C=C(Nc2cccc(F)c2)C1 do in these assays?
Tb PFK inh: 0%; BRCA1 expr up: -18%; VDR inhibitor: 1%; PLK1 PBD inh: 30µM*

Results for CC1CCc2c(sc(NC(=O)C3CCCO3)c2C#N)C1 (stereo not given) ?
Tb PFK inh: -6%; BRCA1 expr up: 10µM*; VDR inhibitor: -24%; PLK1 PBD inh: -17%

From PubChem BioAssay
